Here are results for eleven compounds from PubChem BioAssay (EPA / NIEHS).

For test [1], the system named is frog Estrogen Receptor (ER), gene 398734. The test can be described thus: ATG_frER1_XSP2: Attagene TRANS-FACTORIAL Multi-Species (XSP2) HepG2 Assay for frog Estrogen Receptor (ER) (AID 2283821).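 Further: hits raise reporter mRNA above DMSO baseline so potency means agonist or activator.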 The method in brief:
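Steps: transfect HepG2 with multiple reporter transcription units; treat with chemical for 24 h; isolate RNA, reverse-transcribe, PCR-amplify, label with 6-FAM, digest with HpaI; resolve fragments by capillary electrophoresis. Signal is scored against DMSO.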

Test [2] relates to zebrafish Estrogen Receptor (ER2b), gene 317733. Put plainly: ATG_zfER2b_XSP2: Attagene TRANS-FACTORIAL Multi-Species (XSP2) HepG2 Assay for zebrafish Estrogen Receptor (ER2b) (AID 2283823).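 Further: fitted upward as reporter gain over DMSO so potency reflects activation.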 The method in brief:
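Transfect HepG2 with GAL4-UAS reporter constructs; dose chemicals, 24 h; isolate RNA, RT-PCR, FAM-label, HpaI digest; capillary electrophoresis. Gain-of-signal vs DMSO.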

Test [3] is described as follows: ATG_M_32_XSP2: Attagene TRANS-FACTORIAL Multi-Species (XSP2) HepG2 Assay for M19 Transcription Factor (Internal Marker) (AID 2283826). The method in brief:
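Read-out: fluorescent reporter mRNA fragments resolved by capillary electrophoresis after RT-PCR, gain-of-signal versus DMSO baseline. Cells were human HepG2 carrying transfected multi-reporter units, exposed 24 h. Medium contained 3 nM 6-alpha-fluorotestosterone plus 1.5 nM norgestrel.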

Test [4] relates to frog Estrogen Receptor (ER2), gene 100174814. Put plainly: ATG_frER2_XSP2: Attagene TRANS-FACTORIAL Multi-Species (XSP2) HepG2 Assay for frog Estrogen Receptor (ER2) (AID 2283828). The method in brief:
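Multiplexed transactivation in HepG2: frog estrogen receptor fused to Gal4 drives a UAS reporter. Signal is reporter mRNA after 24 h treatment.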

Test [5] deals with Peroxisome proliferator-activated receptor gamma (Homo sapiens) (UniProt P37231). Put plainly: ATG_hPPARg_XSP2: Attagene TRANS-FACTORIAL Multi-Species (XSP2) HepG2 Assay for human Peroxisome Proliferator-activated Receptor gamma (PPARg) (AID 2283829).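 Further: actives raise reporter mRNA above DMSO so AC50 reflects PPARg activation.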 The method in brief:
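Transient MRTU transfection, HepG2; TRANS format (exogenous NR-Gal4 chimeras). 24 h chemical exposure with 3 nM 6-alpha-fluorotestosterone and 1.5 nM norgestrel present. Readout: reporter mRNA via RT-PCR/CE fluorescence, up-direction vs DMSO.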

Test [6] concerns the target mouse Peroxisome Proliferator-activated Receptor gamma (PPARg), Pparg (gene 19016) (UniProt P37238). Put plainly: ATG_mPPARg_XSP2: Attagene TRANS-FACTORIAL Multi-Species (XSP2) HepG2 Assay for mouse Peroxisome Proliferator-activated Receptor gamma (PPARg) (AID 2283830).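 Further: hits are gains in reporter mRNA above DMSO so AC50 marks activation.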 The method in brief: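 HepG2 cells transiently transfected with GAL4-UAS reporter units for chimeric NR-Gal4 proteins including mouse PPARg, exposed 24 h; medium contained 3 nM 6-alpha-fluorotestosterone and 1.5 nM norgestrel. Reporter mRNA quantified by RT-PCR, HpaI digestion and capillary electrophoresis, vs DMSO.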

The target in test [7] is Nuclear receptor subfamily 1 group I member 2 (Mus musculus) (UniProt O54915). The test can be described thus: ATG_mPXR_XSP2: Attagene TRANS-FACTORIAL Multi-Species (XSP1) HepG2 Assay for mouse Pregnane X Receptor (PXR) (AID 2283831). The method in brief: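 Transient HepG2 transfection, multiplexed GAL4-UAS reporters, NR-GAL4 chimeras. 24 h compound exposure. Readout: reporter mRNA, RT-PCR, fluorescent capillary electrophoresis; positive direction vs DMSO baseline.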

Test [8] addresses zebrafish Thyroid Hormone Receptor alpha (TRa), thraa (gene 30670) (UniProt Q98867). Put plainly: ATG_zfTRa_XSP2: Attagene TRANS-FACTORIAL Multi-Species (XSP1) HepG2 Assay for zebrafish Thyroid Hormone Receptor alpha (TRa) (AID 2283832).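 Further: actives raise zebrafish TRa-Gal4 reporter transcript above DMSO baseline.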 The method in brief:
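Transient transfection of human HepG2 with GAL4-UAS reporter units, then 24 h chemical treatment. RNA isolated, reverse-transcribed, PCR-amplified, FAM-labelled, HpaI-digested and run on capillary electrophoresis. Gain-of-signal relative to DMSO.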

Test [9] deals with zebrafish Peroxisome Proliferator-activated Receptor gamma (PPARg), gene 557037. Put plainly: ATG_zfPPARg_XSP2: Attagene TRANS-FACTORIAL Multi-Species (XSP2) HepG2 Assay for zebrafish Peroxisome Proliferator-activated Receptor gamma (PPARg) (AID 2283833).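 Further: reporter mRNA from a zebrafish PPARg GAL4 chimera measured by RT-PCR and capillary electrophoresis; actives increase reporter signal over DMSO so AC50 reflects activation.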 The method in brief: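 Transfect HepG2 with multiplexed GAL4-UAS reporter constructs; dose chemical 24 h; isolate RNA, reverse-transcribe, PCR-amplify, label and digest reporter products; resolve by capillary electrophoresis. Activity taken as increase over DMSO.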

The subject of test [10] is turtle Thyroid Hormone Receptor, alpha (TRa), gene 101949057. The test can be described thus: ATG_trTRa_XSP2: Attagene TRANS-FACTORIAL Multi-Species (XSP1) HepG2 Assay for turtle Thyroid Hormone Receptor, alpha (TRa) (AID 2283834).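 Further: hits raise reporter mRNA over the DMSO baseline so AC50 marks activators.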 The method in brief: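 Readout: reporter mRNA induction, fluorescence after RT-PCR, HpaI digestion and capillary electrophoresis. Transiently transfected HepG2, exogenous NR-Gal4 chimera driving GAL4-UAS reporter, 24 h compound exposure. Activity fitted upward relative to DMSO baseline.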

Test [11] is described as follows: ATG_M_61_XSP2: Attagene TRANS-FACTORIAL Multi-Species (XSP2) HepG2 Assay for M61 Transcription Factor (Internal Marker) (AID 2283835; active means hit-call score of the fitted dose curve at least 0.9, where 1 is the maximum; inactive means score below 0.9;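 further: reporter mRNA of an internal background marker read by RT-PCR and capillary electrophoresis; active means a rise in signal above the DMSO baseline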). The method in brief: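 First, HepG2 cells are transfected with reporter units under GAL4-UAS control. Next, chemicals are applied for 24 h. Then total RNA is reverse-transcribed, amplified, fluorescently labelled and sized by capillary electrophoresis, with gain of signal scored against DMSO.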

Test [12] deals with zebrafish Thyroid Hormone Receptor beta (TRb), thrb (gene 30607) (UniProt Q9PVE4). Put plainly: ATG_zfTRb_XSP2: Attagene TRANS-FACTORIAL Multi-Species (XSP1) HepG2 Assay for zebrafish Thyroid Hormone Receptor beta (TRb) (AID 2283836). The method in brief: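 Human liver HepG2, transient MRTU transfection (NR-Gal4 chimeras, GAL4-UAS reporters); 24 h compound exposure; total RNA → oligo(dT) RT → PCR → 6-FAM label → HpaI cut → CE fluorescence. DMSO = negative control/baseline.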

Test [13] has as its target human Thyroid hormone Receptor alpha (TRa), THRA (gene 7067) (UniProt P10827). The test can be described thus: ATG_hTRa_XSP2: Attagene TRANS-FACTORIAL Multi-Species (XSP2) HepG2 Assay for human Thyroid hormone Receptor alpha (TRa) (AID 2283838). The method in brief:
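HepG2 cells were transiently transfected with GAL4-UAS reporter units for chimeric human TRa-Gal4 and dosed for 24 hours, with 3 nM 6-alpha-fluorotestosterone and 1.5 nM norgestrel present. Reporter mRNA was quantified by RT-PCR, FAM labelling and capillary electrophoresis, with gain of signal fitted versus DMSO.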

The target in test [14] is frog Thyroid hormone Receptor alpha (TRa), thra-a (gene 397942) (UniProt P15204). The test can be described thus: ATG_frTRa_XSP2: Attagene TRANS-FACTORIAL Multi-Species (XSP2) HepG2 Assay for frog Thyroid hormone Receptor alpha (TRa) (AID 2283839). The method in brief: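 Read-out: fluorescent reporter-transcript fragments resolved by capillary electrophoresis after RT-PCR and HpaI cut. Human HepG2 liver cells carry a transfected frog TRα-Gal4 chimera driving a UAS reporter; 24 h exposure, DMSO baseline, positive-direction fit.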

The target of test [15] is human Thyroid hormone Receptor beta (TRb), THRB (gene 7068) (UniProt P10828). The test can be described thus: ATG_hTRb_XSP2: Attagene TRANS-FACTORIAL Multi-Species (XSP2) HepG2 Assay for human Thyroid hormone Receptor beta (TRb) (AID 2283840).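 Further: actives raise reporter mRNA so potency reflects agonist-like gain of signal.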 The method in brief:
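Read-out: reporter mRNA induction (RT-PCR, 6-FAM labeling, capillary electrophoresis), gain-of-signal relative to DMSO baseline. Transiently transfected HepG2 TRANS multiplex (NR-Gal4 chimeras, GAL4-UAS reporters), 24 h chemical exposure; medium contained 3 nM 6-alpha-fluorotestosterone plus 1.5 nM norgestrel.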

For test [16], the system named is Sodium/Iodide Symporter (NIS), SLC5A5 (gene 6528). The test can be described thus: CPHEA_Stoker_NIS_Inhibition_RAIU: CPHEA's Radioactive Iodide Uptake (RAIU) Assay for Sodium/Iodide Symporter (NIS) Inhibition, Stoker and Laws Labs (AID 2283841). The method in brief: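 Test chemicals, six concentrations from 0.001 to 100uM in 0.5% DMSO, were co-incubated with carrier-free 125I (final 329pM) on hNIS-HEK293T-EPA monolayers in pH 7.4 HEPES-buffered HBSS. Plates stood 2 hours at room temperature, then were washed cold and counted.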

Where “and” joins values, the source holds several entries; their conditions need not be identical. Equal values may be shown once. Inconclusive results are not listed. Calls of active or inactive are those of the source. How the source made its calls, unless noted: active means hit-call score of the fitted dose curve at least 0.9, where 1 is the maximum; inconclusive means response in the unintended direction; inactive means score below 0.9.

Chain of Nuclear receptor subfamily 1 group I member 2 (Mus musculus) (O54915 whole entry, looked up, the tested form may be a part): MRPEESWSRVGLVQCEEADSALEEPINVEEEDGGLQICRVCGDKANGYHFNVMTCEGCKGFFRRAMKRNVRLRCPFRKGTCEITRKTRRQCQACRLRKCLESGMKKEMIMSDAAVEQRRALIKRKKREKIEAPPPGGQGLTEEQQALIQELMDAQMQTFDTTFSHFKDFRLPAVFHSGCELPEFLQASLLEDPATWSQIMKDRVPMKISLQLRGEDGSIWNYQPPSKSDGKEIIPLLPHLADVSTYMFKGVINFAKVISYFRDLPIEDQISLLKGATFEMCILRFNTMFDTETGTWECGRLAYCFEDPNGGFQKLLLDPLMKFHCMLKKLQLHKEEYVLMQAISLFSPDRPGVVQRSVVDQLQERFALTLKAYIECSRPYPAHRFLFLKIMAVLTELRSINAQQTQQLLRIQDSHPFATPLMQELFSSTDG
Chain of Peroxisome proliferator-activated receptor gamma (Homo sapiens) (P37231 whole entry, looked up, the tested form may be a part): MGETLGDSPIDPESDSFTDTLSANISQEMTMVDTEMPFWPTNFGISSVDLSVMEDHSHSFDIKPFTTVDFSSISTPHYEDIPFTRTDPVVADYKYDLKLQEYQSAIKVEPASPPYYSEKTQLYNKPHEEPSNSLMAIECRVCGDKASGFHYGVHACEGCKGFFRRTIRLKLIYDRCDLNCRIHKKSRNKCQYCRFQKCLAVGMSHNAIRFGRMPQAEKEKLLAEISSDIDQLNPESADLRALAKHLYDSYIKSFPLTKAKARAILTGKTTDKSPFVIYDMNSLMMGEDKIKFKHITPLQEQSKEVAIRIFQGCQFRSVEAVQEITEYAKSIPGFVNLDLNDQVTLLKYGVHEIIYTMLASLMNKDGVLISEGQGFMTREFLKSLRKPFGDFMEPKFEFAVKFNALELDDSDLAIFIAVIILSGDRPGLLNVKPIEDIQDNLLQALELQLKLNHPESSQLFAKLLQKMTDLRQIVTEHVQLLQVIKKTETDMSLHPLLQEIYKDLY
Chain of zebrafish Thyroid Hormone Receptor beta (TRb), thrb (gene 30607) (Q9PVE4 whole entry, looked up, the tested form may be a part): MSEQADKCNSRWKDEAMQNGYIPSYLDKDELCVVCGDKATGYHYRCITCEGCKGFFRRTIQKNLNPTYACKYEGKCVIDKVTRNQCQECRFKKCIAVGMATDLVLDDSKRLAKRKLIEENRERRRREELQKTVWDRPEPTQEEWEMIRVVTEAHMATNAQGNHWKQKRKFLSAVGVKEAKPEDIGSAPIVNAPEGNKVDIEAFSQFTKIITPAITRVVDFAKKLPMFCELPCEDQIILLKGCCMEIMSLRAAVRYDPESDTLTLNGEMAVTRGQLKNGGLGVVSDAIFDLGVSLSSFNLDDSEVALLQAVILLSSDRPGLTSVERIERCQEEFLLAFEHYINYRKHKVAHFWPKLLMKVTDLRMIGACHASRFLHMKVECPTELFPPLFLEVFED
Chain of zebrafish Thyroid Hormone Receptor alpha (TRa), thraa (gene 30670) (Q98867 whole entry, looked up, the tested form may be a part): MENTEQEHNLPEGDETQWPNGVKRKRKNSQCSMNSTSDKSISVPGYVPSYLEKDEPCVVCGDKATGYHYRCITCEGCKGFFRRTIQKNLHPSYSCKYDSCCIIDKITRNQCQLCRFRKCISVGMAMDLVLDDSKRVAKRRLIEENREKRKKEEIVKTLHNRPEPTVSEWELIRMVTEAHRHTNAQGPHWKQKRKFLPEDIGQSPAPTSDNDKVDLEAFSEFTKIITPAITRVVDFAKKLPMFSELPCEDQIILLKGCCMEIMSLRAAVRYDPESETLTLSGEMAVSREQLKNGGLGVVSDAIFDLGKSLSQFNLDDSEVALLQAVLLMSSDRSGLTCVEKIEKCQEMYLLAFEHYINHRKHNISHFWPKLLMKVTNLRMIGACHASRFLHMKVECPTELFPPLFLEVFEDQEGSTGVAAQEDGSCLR
Chain of mouse Peroxisome Proliferator-activated Receptor gamma (PPARg), Pparg (gene 19016) (P37238 whole entry, looked up, the tested form may be a part): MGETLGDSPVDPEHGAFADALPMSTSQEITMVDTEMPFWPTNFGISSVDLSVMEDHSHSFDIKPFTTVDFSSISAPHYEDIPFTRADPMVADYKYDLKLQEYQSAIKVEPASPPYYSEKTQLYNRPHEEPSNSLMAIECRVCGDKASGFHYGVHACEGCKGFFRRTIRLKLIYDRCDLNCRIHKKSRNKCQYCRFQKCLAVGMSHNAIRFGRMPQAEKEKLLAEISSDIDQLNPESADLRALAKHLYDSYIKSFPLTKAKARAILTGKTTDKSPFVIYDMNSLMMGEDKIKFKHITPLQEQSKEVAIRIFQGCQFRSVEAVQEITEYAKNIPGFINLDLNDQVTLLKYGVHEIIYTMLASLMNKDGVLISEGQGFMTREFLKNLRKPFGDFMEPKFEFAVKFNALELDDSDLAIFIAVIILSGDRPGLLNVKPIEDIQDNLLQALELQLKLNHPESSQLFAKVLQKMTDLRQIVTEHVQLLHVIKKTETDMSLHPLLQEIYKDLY
Chain of frog Thyroid hormone Receptor alpha (TRa), thra-a (gene 397942) (P15204 whole entry, looked up, the tested form may be a part): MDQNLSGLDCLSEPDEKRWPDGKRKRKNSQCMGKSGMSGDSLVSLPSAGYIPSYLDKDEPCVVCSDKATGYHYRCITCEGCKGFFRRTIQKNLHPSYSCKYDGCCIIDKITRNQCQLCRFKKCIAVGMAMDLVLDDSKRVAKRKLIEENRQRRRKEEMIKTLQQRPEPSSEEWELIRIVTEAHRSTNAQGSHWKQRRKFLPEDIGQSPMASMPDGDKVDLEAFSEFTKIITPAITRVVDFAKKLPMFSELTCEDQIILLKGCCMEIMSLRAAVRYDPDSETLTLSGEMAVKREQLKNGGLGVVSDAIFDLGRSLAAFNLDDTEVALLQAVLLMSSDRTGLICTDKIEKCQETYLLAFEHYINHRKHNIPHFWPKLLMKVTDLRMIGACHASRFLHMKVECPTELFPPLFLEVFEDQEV
Chain of human Thyroid hormone Receptor beta (TRb), THRB (gene 7068) (P10828 whole entry, looked up, the tested form may be a part): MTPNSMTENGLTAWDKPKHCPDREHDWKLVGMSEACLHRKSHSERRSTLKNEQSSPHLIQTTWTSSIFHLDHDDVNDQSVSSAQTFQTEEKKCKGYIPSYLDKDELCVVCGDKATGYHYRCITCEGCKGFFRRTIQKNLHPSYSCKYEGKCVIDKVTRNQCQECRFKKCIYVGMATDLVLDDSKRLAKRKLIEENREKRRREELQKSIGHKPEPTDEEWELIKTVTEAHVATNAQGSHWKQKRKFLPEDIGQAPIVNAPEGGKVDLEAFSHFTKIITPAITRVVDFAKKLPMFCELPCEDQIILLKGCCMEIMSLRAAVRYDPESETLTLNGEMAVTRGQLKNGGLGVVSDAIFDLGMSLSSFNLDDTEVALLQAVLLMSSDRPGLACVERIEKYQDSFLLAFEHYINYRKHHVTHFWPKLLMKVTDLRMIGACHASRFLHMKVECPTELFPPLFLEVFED
Chain of human Thyroid hormone Receptor alpha (TRa), THRA (gene 7067) (P10827 whole entry, looked up, the tested form may be a part): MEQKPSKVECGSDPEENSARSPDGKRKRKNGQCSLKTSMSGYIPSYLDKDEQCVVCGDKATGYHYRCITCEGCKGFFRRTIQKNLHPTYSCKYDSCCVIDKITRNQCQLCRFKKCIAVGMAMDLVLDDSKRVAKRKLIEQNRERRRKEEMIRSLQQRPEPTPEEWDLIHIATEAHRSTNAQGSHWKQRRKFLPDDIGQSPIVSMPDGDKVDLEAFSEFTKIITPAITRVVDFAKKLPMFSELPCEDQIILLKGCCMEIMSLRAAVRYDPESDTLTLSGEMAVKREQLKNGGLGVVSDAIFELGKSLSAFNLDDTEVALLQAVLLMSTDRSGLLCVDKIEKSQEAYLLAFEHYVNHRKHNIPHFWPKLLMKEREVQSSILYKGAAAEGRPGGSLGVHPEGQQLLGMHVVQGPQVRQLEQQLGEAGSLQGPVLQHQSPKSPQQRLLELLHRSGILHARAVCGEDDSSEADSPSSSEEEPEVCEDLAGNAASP

As for `CCC(CC)Nc1c([N+](=O)[O-])cc(C)c(C)c1[N+](=O)[O-]`, the AC50 (as a rule, the midpoint of the concentration-response curve, whichever way the signal moves) in test [1] was 3.96 µM (active) and 5.7 µM (active); in [2], 18.1 µM (active) and 7.12 µM (active); in test [4], 8.22 µM (active) and 4.99 µM (active); in test [7], 266 nM (active) and 269 nM (active). In addition, the call in test [3], in [5], in [6], in test [8], in test [9] and in [10] was inactive. Moreover, the result in [11], in test [12], in test [13], in test [14], in test [15] and in test [16] was inactive.

Consider `CC1(C(=O)Nc2ccc(O)c(Cl)c2Cl)CCCCC1`, for which the outcome in test [16] was inactive.

`C=C(C)[C@H]1Cc2c(ccc3c2O[C@@H]2COc4cc(OC)c(OC)cc4[C@@H]2C3=O)O1`: the concentration at half-maximal activity (AC50) in test [16] is 0.0708 µM (active).

With `O=[N+]([O-])c1cc(C(F)(F)F)c(Cl)c([N+](=O)[O-])c1Nc1ncc(C(F)(F)F)cc1Cl`, the AC50 in [16] was 6.41 µM (active).

In the case of `CCc1cccc(C)c1N(C(=O)CCl)C(C)COC` (stereo not given), the call in [2], in test [3], in test [4], in [8], in test [9] and in [11] was inactive. For the same compound, the result in [12] and in [14] was inactive. Besides, the figures for the AC50 in test [5], in test [6] and in test [7] were 55.8 µM (active), 27.3 µM (active) and 3.96 µM (active), respectively.

For the compound `CCOP(=S)(Oc1cnc(C(C)(C)C)nc1)OC(C)C` (stereo not given), the result in test [16] was inactive.

As to `C#CCC1=C(C)C(OC(=O)C2C(C=C(C)C)C2(C)C)CC1=O` (stereo not given), the compound was classed as inactive in test [1], in [2], in test [4], in test [8], in test [9] and in test [10]. In addition, the result in test [11], in [12], in test [13], in [14] and in [15] was inactive. Further, the AC50 in test [5] was 22.6 µM (active); in test [6], 30.2 µM (active); in test [7], 0.712 µM (active); in test [16], 47.5 µM (active).

Take `CCCCN(CC)c1c([N+](=O)[O-])cc(C(F)(F)F)cc1[N+](=O)[O-]`: the result in test [16] was inactive.

For `Cc1cc(C2CC2)nc(Nc2ccccc2)n1`, the AC50 in [16] is 44 µM (active).

As to `CCOC(=O)COc1cc(-c2nn(C)c(OC(F)F)c2Cl)c(F)cc1Cl`, the outcome in test [16] was inactive.

As to `FC(F)C(F)(F)OCC(Cn1cncn1)c1ccc(Cl)cc1Cl` (stereo not given), the result in test [16] was inactive.
